The values below come from ChEMBL document CHEMBL1961873, “Compounds: GSK PKIS; Assays: Nanosyn kinase panel” (2012).

By inhibition is commonly meant the relative decrease from the control value, in per cent.

Each structure is given as a SMILES string. Where “and” joins values, the source holds several entries; their conditions need not be identical. Equal values may be shown once.

Tyrosine-protein kinase Fes/Fps (Homo sapiens), sequence (P07332 whole entry): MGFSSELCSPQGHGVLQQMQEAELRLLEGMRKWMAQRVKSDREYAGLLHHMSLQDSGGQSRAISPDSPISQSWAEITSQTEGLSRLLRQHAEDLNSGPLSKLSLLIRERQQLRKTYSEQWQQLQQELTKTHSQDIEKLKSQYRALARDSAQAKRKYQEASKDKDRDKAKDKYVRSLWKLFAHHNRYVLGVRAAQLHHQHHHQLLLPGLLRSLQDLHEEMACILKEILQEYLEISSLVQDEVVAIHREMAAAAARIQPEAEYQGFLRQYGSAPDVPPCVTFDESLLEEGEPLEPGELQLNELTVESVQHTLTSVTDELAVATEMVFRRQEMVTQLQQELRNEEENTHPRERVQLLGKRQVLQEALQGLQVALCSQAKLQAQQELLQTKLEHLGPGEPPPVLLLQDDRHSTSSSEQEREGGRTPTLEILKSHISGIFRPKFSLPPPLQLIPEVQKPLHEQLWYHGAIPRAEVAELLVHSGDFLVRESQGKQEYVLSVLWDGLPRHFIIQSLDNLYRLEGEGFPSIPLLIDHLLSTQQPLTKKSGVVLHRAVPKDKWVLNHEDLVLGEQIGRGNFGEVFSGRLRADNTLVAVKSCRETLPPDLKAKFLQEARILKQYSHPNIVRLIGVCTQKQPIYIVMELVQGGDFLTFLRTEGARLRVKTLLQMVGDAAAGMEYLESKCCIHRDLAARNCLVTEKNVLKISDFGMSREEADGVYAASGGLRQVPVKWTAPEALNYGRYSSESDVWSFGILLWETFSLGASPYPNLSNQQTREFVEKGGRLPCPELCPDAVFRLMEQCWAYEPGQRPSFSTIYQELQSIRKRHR

The first experiment addresses Tyrosine-protein kinase Fes/Fps (Homo sapiens) (UniProt P07332). Particulars: at 1 µM.
Turning to `NS(=O)(=O)c1ccc(N/N=C2\C(=O)Nc3ccc(C(=O)NCc4ccncc4)cc32)cc1`, the inhibition turned out to be 1.67%.

Consider `Nc1nccc(-c2c(-c3ccc(F)cc3)ncn2C2CCNCC2)n1`, for which the inhibition is -3.68% and -0.18%.

Turning to `CCOc1ccc2c(-c3ccnc(Nc4cc(OC)cc(C(F)(F)F)c4)n3)cnn2n1`, the inhibition was 0.05%.

For `CS(=O)(=O)CCNCc1ccc(-c2ccc3ncnc(Nc4ccc(OCc5cccc(C(F)(F)F)c5)cc4)c3c2)o1`, the inhibition stood at 4.12%.

For `Fc1ccc(Nc2nccc(-c3c(-c4ccc(C(F)(F)F)cc4)nn4ncccc34)n2)cc1F`, the inhibition was found to be 3.35%.

On to `COc1cccc(-n2ncc3c(N/N=C/c4ccc(C(=O)NCCN(C)C)cc4)ncnc32)c1`, for which the inhibition was determined as 3.63%.

Consider `CCn1c(-c2nonc2N)nc2cncc(C(=O)NCCNC)c21`, for which the inhibition was 4.8%.

Regarding `COc1cc(Nc2ncc(-c3ccccc3)o2)cc(OC)c1`, the inhibition was 3.89%.

Take `O=C1Nc2ccccc2/C1=C1\CCc2cc(O)ccc21`: the inhibition came out at 6.81%.

Turning to `CS(=O)(=O)CCNCc1ccc(-c2ccc3ncnc(Nc4ccc(OCc5ccccc5)cc4)c3c2)o1`, the inhibition came to 3.54%.

For the compound `FC(F)(F)CNc1nccc(-c2cnn3ncccc23)n1`, the inhibition was found to be 1.66%.

In the case of `Cc1c2ccc(N(C)c3ccnc(Nc4cccc(S(N)(=O)=O)c4)n3)cc2nn1C`, the inhibition was 56.1%.

On to `CN1CCC(n2cnc(-c3ccc(F)cc3)c2-c2ccnc(NCCO)n2)CC1`, for which the inhibition stood at 3.24%.

Consider `NS(=O)(=O)c1cccc(N/C=C2\C(=O)Nc3ccccc32)c1`, for which the inhibition was found to be 3.46%.

In the case of `CNC(=O)c1ncccc1Nc1nc(Nc2cc3c(cc2OC)CCCN3C(=O)CN(C)C)nc2[nH]ccc12`, the inhibition was determined as 80.6%.

As for `COc1c(C(N)=O)cc(-c2ccc(Cl)cc2)cc1-c1ccc(S(N)(=O)=O)cc1`, the inhibition is 5.26%.

As to `COc1ccccc1-c1cc(/C=C2\C(=O)Nc3ncc(Br)cc32)cc(Br)c1O`, the inhibition was found to be 4.41%.

For `COc1cc2c(cc1Nc1nc(Nc3cccc(F)c3C(N)=O)c3cc[nH]c3n1)N(C(=O)CN1CCN(C(C)C)CC1)CC2`, the inhibition came out at 59.2%.

As for `COc1ccc(-c2nn3ncccc3c2-c2ccnc(Nc3ccc(F)c(F)c3)n2)cc1`, the inhibition came to 2.57%.

In the case of `Cc1cc(O)cc(C)c1/C=C/c1cncc(C(N)=O)c1`, the inhibition stood at 1.94%.

With `Cc1nnc(-c2cccc(-c3ccc(C(=O)NCC4CC4)cc3)c2)o1`, the inhibition was determined as 4.25%.

`O=C(O[C@H]1CN[C@H](C#Cc2cc3ncnc(Nc4ccc5c(cnn5Cc5ccccc5)c4)c3s2)C1)N1CCOCC1`: the inhibition was -1.2%.

In the case of `CC(C)c1ccc(-c2cc(-c3c[nH]nc3-c3ccccn3)ccn2)cc1`, the inhibition came out at 1.23%.

Regarding `COC(=O)Nc1nc2ccc(Oc3ccc(NC(=O)Nc4cc(C(F)(F)F)ccc4F)cc3)cc2s1`, the inhibition turned out to be 0.99%.

Regarding `CC1=C(C(=O)Nc2ccc3[nH]ncc3c2)C(c2ccc(F)cc2)N=C(c2ccc(C(F)(F)F)nc2)N1` (configuration not stated), the inhibition was determined as 2.21%.

`Cc1cc(O)cc(C)c1/C=C/c1cncc(C(=O)OC(C)(C)C)c1`: the inhibition worked out at 2.34%.

On to `COC(=O)Nc1nc2cc(Oc3ccc(NC(=O)Nc4ccccc4)cc3)ccc2[nH]1`, for which the inhibition amounted to 1.32%.

Take `CC1(C)CC(n2cnc(-c3ccc(F)cc3)c2-c2ccnc(N)n2)CC(C)(C)N1`: the inhibition is -0.76%.

For the compound `COc1cc(N2CCN(C(C)C)CC2)ccc1Nc1nc(Nc2cccc3ncccc23)c2cc[nH]c2n1`, the inhibition amounted to 10%.

In the case of `c1ccc(-c2n[nH]cc2-c2ccnc(-c3ccc(OCCn4ccnc4)cc3)c2)nc1`, the inhibition was -0.73%.

With `Nc1ncnc2occ(-c3ccc(NC(=O)Nc4cc(C(F)(F)F)ccc4F)cc3)c12`, the inhibition was 3.25% and -0.8%.

The target of another experiment is Fibroblast growth factor receptor 1 (Homo sapiens) (UniProt P11362). Particulars: at 0.1 µM.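 Note: values are reported as mean percent inhibition.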
Fibroblast growth factor receptor 1 (Homo sapiens), sequence (P11362 22-822 limits assumed): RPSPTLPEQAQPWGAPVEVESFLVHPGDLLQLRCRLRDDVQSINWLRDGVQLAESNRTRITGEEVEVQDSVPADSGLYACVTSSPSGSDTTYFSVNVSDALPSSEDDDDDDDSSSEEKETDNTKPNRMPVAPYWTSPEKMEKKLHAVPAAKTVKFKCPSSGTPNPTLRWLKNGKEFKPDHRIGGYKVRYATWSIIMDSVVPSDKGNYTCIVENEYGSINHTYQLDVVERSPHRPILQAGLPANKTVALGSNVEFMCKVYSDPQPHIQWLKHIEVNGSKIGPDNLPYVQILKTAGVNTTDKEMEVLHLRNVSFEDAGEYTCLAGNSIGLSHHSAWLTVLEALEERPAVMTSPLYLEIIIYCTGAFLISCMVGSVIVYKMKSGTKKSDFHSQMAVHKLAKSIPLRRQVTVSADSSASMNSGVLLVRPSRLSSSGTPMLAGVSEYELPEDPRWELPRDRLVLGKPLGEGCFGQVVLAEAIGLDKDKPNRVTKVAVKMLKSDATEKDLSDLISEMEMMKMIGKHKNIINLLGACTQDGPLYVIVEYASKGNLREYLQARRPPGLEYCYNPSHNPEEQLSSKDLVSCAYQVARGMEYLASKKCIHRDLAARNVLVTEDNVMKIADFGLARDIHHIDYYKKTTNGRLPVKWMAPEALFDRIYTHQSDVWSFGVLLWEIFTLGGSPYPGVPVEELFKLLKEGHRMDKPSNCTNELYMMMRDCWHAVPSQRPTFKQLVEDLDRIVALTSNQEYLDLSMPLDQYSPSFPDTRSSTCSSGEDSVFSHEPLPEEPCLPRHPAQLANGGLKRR
For the compound `NS(=O)(=O)c1ccc(N/N=C2\C(=O)Nc3ccc(C(=O)NCc4ccncc4)cc32)cc1`, the inhibition turned out to be 3.12%.

Regarding `Nc1nccc(-c2c(-c3ccc(F)cc3)ncn2C2CCNCC2)n1`, the inhibition was -5.66% and -0.16%.

Take `CCOc1ccc2c(-c3ccnc(Nc4cc(OC)cc(C(F)(F)F)c4)n3)cnn2n1`: the inhibition worked out at 4.3%.

In the case of `CS(=O)(=O)CCNCc1ccc(-c2ccc3ncnc(Nc4ccc(OCc5cccc(C(F)(F)F)c5)cc4)c3c2)o1`, the inhibition came to 6.33%.

As to `Fc1ccc(Nc2nccc(-c3c(-c4ccc(C(F)(F)F)cc4)nn4ncccc34)n2)cc1F`, the inhibition was 7.42%.

On to `COc1cccc(-n2ncc3c(N/N=C/c4ccc(C(=O)NCCN(C)C)cc4)ncnc32)c1`, for which the inhibition worked out at 4.74%.

As for `CCn1c(-c2nonc2N)nc2cncc(C(=O)NCCNC)c21`, the inhibition is 2.05%.

As to `COc1cc(Nc2ncc(-c3ccccc3)o2)cc(OC)c1`, the inhibition is 2.6%.

For the compound `O=C1Nc2ccccc2/C1=C1\CCc2cc(O)ccc21`, the inhibition came to 8.16%.

Regarding `CS(=O)(=O)CCNCc1ccc(-c2ccc3ncnc(Nc4ccc(OCc5ccccc5)cc4)c3c2)o1`, the inhibition stood at 6.5%.

For `FC(F)(F)CNc1nccc(-c2cnn3ncccc23)n1`, the inhibition was determined as 4.83%.

As for `Cc1c2ccc(N(C)c3ccnc(Nc4cccc(S(N)(=O)=O)c4)n3)cc2nn1C`, the inhibition was determined as 24.9%.

`CN1CCC(n2cnc(-c3ccc(F)cc3)c2-c2ccnc(NCCO)n2)CC1`: the inhibition was 3.14%.

As for `NS(=O)(=O)c1cccc(N/C=C2\C(=O)Nc3ccccc32)c1`, the inhibition was 5.1%.

Regarding `CNC(=O)c1ncccc1Nc1nc(Nc2cc3c(cc2OC)CCCN3C(=O)CN(C)C)nc2[nH]ccc12`, the inhibition worked out at 9.89%.

`COc1c(C(N)=O)cc(-c2ccc(Cl)cc2)cc1-c1ccc(S(N)(=O)=O)cc1`: the inhibition amounted to 7.12%.

In the case of `COc1ccccc1-c1cc(/C=C2\C(=O)Nc3ncc(Br)cc32)cc(Br)c1O`, the inhibition came to 3.85%.

With `COc1cc2c(cc1Nc1nc(Nc3cccc(F)c3C(N)=O)c3cc[nH]c3n1)N(C(=O)CN1CCN(C(C)C)CC1)CC2`, the inhibition is 11.4%.

As to `COc1ccc(-c2nn3ncccc3c2-c2ccnc(Nc3ccc(F)c(F)c3)n2)cc1`, the inhibition stood at 4.92%.

Take `Cc1cc(O)cc(C)c1/C=C/c1cncc(C(N)=O)c1`: the inhibition was found to be 2.16%.

On to `Cc1nnc(-c2cccc(-c3ccc(C(=O)NCC4CC4)cc3)c2)o1`, for which the inhibition is 2.64%.

Consider `O=C(O[C@H]1CN[C@H](C#Cc2cc3ncnc(Nc4ccc5c(cnn5Cc5ccccc5)c4)c3s2)C1)N1CCOCC1`, for which the inhibition was -2.97%.

As for `CC(C)c1ccc(-c2cc(-c3c[nH]nc3-c3ccccn3)ccn2)cc1`, the inhibition was found to be 6.6%.

With `COC(=O)Nc1nc2ccc(Oc3ccc(NC(=O)Nc4cc(C(F)(F)F)ccc4F)cc3)cc2s1`, the inhibition was 4.86%.

With `CC1=C(C(=O)Nc2ccc3[nH]ncc3c2)C(c2ccc(F)cc2)N=C(c2ccc(C(F)(F)F)nc2)N1` (configuration not stated), the inhibition was 6.73%.

As to `Cc1cc(O)cc(C)c1/C=C/c1cncc(C(=O)OC(C)(C)C)c1`, the inhibition is 1.91%.

In the case of `COC(=O)Nc1nc2cc(Oc3ccc(NC(=O)Nc4ccccc4)cc3)ccc2[nH]1`, the inhibition is -5.22%.

On to `CC1(C)CC(n2cnc(-c3ccc(F)cc3)c2-c2ccnc(N)n2)CC(C)(C)N1`, for which the inhibition was determined as 6.46%.

Consider `COc1cc(N2CCN(C(C)C)CC2)ccc1Nc1nc(Nc2cccc3ncccc23)c2cc[nH]c2n1`, for which the inhibition is -4.53%.

Regarding `c1ccc(-c2n[nH]cc2-c2ccnc(-c3ccc(OCCn4ccnc4)cc3)c2)nc1`, the inhibition was -3.47%.

Consider `Nc1ncnc2occ(-c3ccc(NC(=O)Nc4cc(C(F)(F)F)ccc4F)cc3)c12`, for which the inhibition is 3.81% and 0.38%.
